From PubChem
Most compounds without a hit are left out; they make up all but 1.8% or so of the library.
KCNH2 WT inh – inhibitors of human wildtype KCNH2 potassium channel. Q12809. U2OS, BacMam KCNH2, thallium flux FluxOr; stronger effect = lower value. activity change, % at 1.84 µM. 0.37% of 340,000 active. AID 720551;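 active means maximum activity change below -70%; inconclusive means maximum activity change between -70% and -50%; inactive means maximum activity change above -50%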
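U2OS cells were transduced with wild-type KCNH2 virus (2.03 x 10^8 / mL) for 4 h at room temperature, then cultured overnight at 37 C. Thallium flux was read with FluxOr dye. Rate constants were normalized to DMSO controls.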
12-LOX inh – blocks human arachidonate 12S-lipoxygenase. purified 12hLO, xylenol orange hydroperoxide absorbance. Potency, µM (doses to about 108 µM), actives largely listed as inhibitors. 1.1% of 580,000 active. AID 1671190
Target sequence (P18054 whole entry, looked up): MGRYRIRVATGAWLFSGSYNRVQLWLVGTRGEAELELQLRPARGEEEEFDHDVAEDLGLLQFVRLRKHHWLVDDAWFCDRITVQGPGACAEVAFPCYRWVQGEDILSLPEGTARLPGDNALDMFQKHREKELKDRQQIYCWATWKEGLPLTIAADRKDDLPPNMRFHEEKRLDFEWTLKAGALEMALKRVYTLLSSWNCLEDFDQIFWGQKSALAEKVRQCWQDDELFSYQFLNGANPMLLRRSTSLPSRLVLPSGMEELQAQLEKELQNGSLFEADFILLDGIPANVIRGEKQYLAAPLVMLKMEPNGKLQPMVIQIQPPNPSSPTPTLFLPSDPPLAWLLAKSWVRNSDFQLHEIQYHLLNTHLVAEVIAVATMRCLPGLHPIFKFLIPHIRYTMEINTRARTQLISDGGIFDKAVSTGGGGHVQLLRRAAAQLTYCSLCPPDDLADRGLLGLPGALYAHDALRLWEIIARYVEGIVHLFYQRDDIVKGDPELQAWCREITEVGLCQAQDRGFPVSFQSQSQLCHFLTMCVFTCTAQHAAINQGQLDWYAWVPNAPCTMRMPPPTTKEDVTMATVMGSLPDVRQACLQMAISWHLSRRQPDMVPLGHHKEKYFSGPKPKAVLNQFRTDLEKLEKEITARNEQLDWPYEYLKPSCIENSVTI
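Purified human 12hLO at 150 nM in 25 mM Hepes, 0.01% Triton X-100, pH 7.0, preincubated 15 min at room temperature with compound. Reaction started with 40 uM arachidonic acid, 30 min at room temperature. Hydroperoxide measured by Fe-xylenol orange, 573/405 nm absorbance ratio.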
A-T KAP1 phos – potential ataxia-telangiectasia treatments restoring KAP-1 phosphorylation; AID 485349; F2112 A-T fibroblasts, KAP-1 phosphorylation AlphaLISA; neocarzinostatin DNA damage 30 min before lysis; Potency, µM (series often up to 57.5 µM), usual class: activators; 0.19% of 320,000 active; further: nearly all actives have a fitted effect of over 45% in size
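hTERT-immortalized A-T patient fibroblasts (F2112), 500 cells/well in OPTI-MEM, 1% FBS, got compounds for 60 min, then NCS for 30 min at 37C. Lysates were then assayed for phospho-KAP-1 by AlphaLISA (anti-pKAP1 donor, anti-KAP1 acceptor beads), 6 hr at 25C.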
KCNH2 3.1 block – blocks the human KCNH2 3.1 channel isoform; U2OS KCNH2 3.1, thallium flux FluxOr; stronger effect = lower value; activity change, % (tested at about 1.8 µM); 0.95% of 340,000 active;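 active means maximum activity change below -70%; inconclusive means maximum activity change from -70% to -50%; inactive means maximum activity change above -50%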;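 further: thallium influx rate constant from kinetic fluorescence after stimulation buffer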
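Steps: virus added to U2OS suspension (4 h, RT, dark); medium with 10% FBS added, cells plated, 37 C overnight; FluxOr/Red40 loading buffer 45 min RT; stimulation buffer, 2 min kinetic read; rate constant normalized.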
Hits are given with their value; – = inactive; ? = inconclusive; · = no result shown; ! = not active in a repeat. Unless noted, the call rests on the fitted dose curve; in most records, active means well fitted curve in the direction sought with a large enough effect; inconclusive means small, poorly fitted or top-dose-only effect, or another doubt; inactive means no such curve, though single readings can be large; an effect the other way counts as inactive or inconclusive.

SMILES | KCNH2 WT inh | 12-LOX inh | A-T KAP1 phos | KCNH2 3.1 block
Cc1ccc(N(CC(O)CN2CCCCC2)S(=O)(=O)c2ccccc2)cc1 (centres undefined) | – | – | – | ?
O=C(N/N=C/c1cc(Cl)ccc1O)C(=O)Nc1ccccc1OC(F)(F)C(F)F | – | – | – | –
O=C(CSc1nc2ccc(Cl)cc2o1)c1c[nH]c2ccccc12 | · | – | · | ·
Cc1ccccc1NS(=O)(=O)c1ccc(OCC(=O)NCC2CCCO2)cc1 (centres undefined) | -172.0 | – | – | -184.4
Cn1c(-c2cccc(Br)c2)cnc1NCc1ccccc1O | – | 14µM | – | –
Cc1[nH]n(-c2ccccc2)c(=O)c1/C=N/NC(=O)c1cccc(F)c1 | – | 35.5µM | – | –
COc1ccc(C(C(=O)NCc2ccccc2)n2c(=O)c(-c3ccco3)nc3ccccc32)cc1 (centres undefined) | · | 40µM | · | ·
CC1(C)C(=O)N(CCOc2ccccc2)[C@H]2CN(c3cccc(C(F)(F)F)c3)C[C@@H]2[S+]1(=O)[O-] | · | – | · | ·
Cc1ccc(-c2ccc(/C=C/C(=O)c3ccccc3)o2)cc1 | – | 3.55µM | – | –
O=C(c1cccc(OC2CN(CC3CC=CCC3)C2)c1)N1CCCC1 (centres undefined) | · | – | · | ·
Cc1cccc(/C=N/n2c(-c3ccncc3)n[nH]c2=S)c1 | – | ? | – | -70
C=C(C)c1c(-c2ccc(OC)cc2)noc1C(C)(C)O | · | – | · | ·
FC(F)(F)c1nc(NCc2cccnc2)c2ccccc2n1 | – | – | – | –
COc1ccc(CN2CCOCCOCCN(Cc3ccc(OC)cc3)CCOCCOCC2)cc1 | – | – | – | -74
CCCCn1c(N)c(N(CC(C)C)C(=O)c2cc(-c3ccc(OC)c(OC)c3)nc3ccccc23)c(=O)[nH]c1=O | – | ? | ? | –
CC1=NN(c2ccccc2)C(=O)C1=Cc1ccccc1 | – | ? | · | –
COc1ccc(S(=O)(=O)NCC(=O)N(CC(=O)NCC2CCCO2)c2c(C)cccc2C)cc1 (centres undefined) | – | – | – | -73.7
COc1cc(COc2cccc(C(C)=O)c2)c(OC)cc1Br | · | – | · | ·
COc1ccc(C(CCNCc2ccc(N(C)C)cc2)c2ccccc2)cc1 (centres undefined) | – | ? | – | -85
Cc1cc(C)cc(NC(=S)NCC(C)(C)N2CCOCC2)c1 | · | – | · | ·
CN(C)CC1CCC/C(=C\c2ccc(OC(=O)c3ccc(Cl)cc3)cc2)C1=O (centres undefined) | – | 25µM | · | ·
Nc1nc(CN2CCCCCC2)nc(Nc2ccc(F)cc2)n1 | – | – | – | -73
Cc1cccc(CN2CCc3ncc(C(=O)NCCC(C)C)n3CC2)c1 | · | – | · | ·
Cc1[nH]n2c(=O)cc(-c3ccc(Cl)cc3)nc2c1-c1ccc(F)cc1 | · | 22µM | · | ·
CCCCOc1ccc(C(NC(=O)OCC)NC(=O)OCC)cc1 | – | – | – | –
SMILES | KCNH2 WT inh | 12-LOX inh | A-T KAP1 phos | KCNH2 3.1 block
Cc1nc(C)c(C(=O)N2CCc3c(c(-c4nncn4Cc4ccccc4)nn3C)C2)s1 | · | – | · | ·
NC(=O)[C@H]1CC2(CC(c3cccc(NC(=O)COc4ccc(Cl)cc4)c3)=NO2)CN1C(=O)CC(c1ccccc1)c1ccccc1 (some centres undefined) | – | ? | – | –
N#CCC(=O)Nc1ccc(C(=O)OCC(=O)NC(=O)Nc2ccc3c(c2)OCCO3)cc1 | – | – | – | –
COc1ccc(C(=O)Nc2ccc([C@H]3OCC(=O)N(C(C)C)[C@@H]3CO)cc2)cc1 | · | – | · | ·
CCOc1ccccc1NC(=O)Cn1nnc(C(=O)Nc2ccc(C)cc2)c1N | -127 | – | – | –
COc1ccc(N2CCN(C(=O)Nc3nc(C)ns3)CC2(C)C)cc1 | · | – | · | ·
Cc1ccc2oc(C(=O)N3CCC(c4nc5ccccc5o4)CC3)c(C)c2c1 | · | – | · | ·
CC(C)c1cccc(OCCN2CCCC2)c1 | – | 0.63µM | – | –
CCN1C(=O)COC[C@@H]1[C@H](O)c1ccc(NC(=O)CCc2ccccc2)cc1 | · | – | · | ·
O=C(O)C(Cc1ccccc1)N1C(=O)/C(=C/C=C/c2ccco2)SC1=S (centres undefined) | – | 5.62µM | – | –
COc1cccc(N2C(=O)NC(=NC3CCCC3)C23CCCN(CC2CCCCC2)C3)c1 (centres undefined) | · | 79µM | · | ·
Cc1ccc(-c2nn(-c3cccc(F)c3)cc2CN2CCN(c3ccccn3)CC2)o1 | – | 8.91µM | – | –
S=c1[nH]nc(-c2ccncc2)n1/N=C/c1ccccc1 | – | ? | – | –
Cc1ccc(-c2cc(C(=O)Nc3cccc(S(=O)(=O)N(C)C)c3)c3ccccc3n2)o1 | – | 6.31µM | – | –
COc1ccc(-n2c(SCC(=O)Nc3ccccc3)nnc2-c2ccoc2C)cc1 | – | – | · | -105.1
COc1ccc(NC(=O)COC(=O)c2ccc(C)s2)cc1OC | · | – | · | ·
Cc1onc(-c2cnn(C)c2NCc2ccccc2)c1C(=O)N1CCN(CCO)CC1 | · | – | · | ·
CCC(=O)c1ccc2c(c1)OCCO2 | – | – | 10µM | –
COc1ccc(-c2[nH]ncc2CN2CCC(O)(c3ccc(Cl)cc3)CC2)cc1 | – | – | – | -70
O=C(NCCC1=CCCCC1)C12CC3CC(CC(Cl)(C3)C1)C2 | · | – | · | ·
CC1=C[C@@H](CO)[C@H](C(C)C)C[C@H]1Cc1nnc(C(C)(C)C)o1 | · | – | · | ·
CN(CC1CCOCC1)S(=O)(=O)c1cccc(Cl)c1 | · | – | · | ·
COc1ccc(C(=O)N2CCc3[nH]nc(-c4ccccc4)c3C2)cc1 | – | – | – | –
COc1cccc(CNC(=O)c2ccc(CS(=O)Cc3ccccc3Cl)o2)c1 (centres undefined) | – | – | · | -81
CCc1oc2ccccc2c1C(=O)c1cc(Br)c(O)c(Br)c1 | – | 44.7µM! | – | –
SMILES | KCNH2 WT inh | 12-LOX inh | A-T KAP1 phos | KCNH2 3.1 block
CN(C)CCN(Cc1ccc(Cl)cc1)c1ccccn1 | – | – | – | ?
O=C(/C=C/c1ccc(Cl)cc1)c1cc(Cl)cc(Cl)c1O | · | 3.55µM | · | ·
CCN(CC)S(=O)(=O)c1cccc(C(=O)N(C)Cc2cccs2)c1 | · | – | · | ·
Cc1cc(Br)ccc1NC(=O)c1sc2ncnc(N3CCN(c4ccccn4)CC3)c2c1C | -106.5 | – | – | -110.3
CCn1cc(S(=O)(=O)N2CCC3(CC2)CNC(C(=O)O)C3)cn1 (centres undefined) | · | – | · | ·
COc1cc2ncn(CCC(=O)N3CCCCCC3)c(=O)c2cc1OC | · | – | · | ·
Nc1nc(CSC(=S)N2CCOCC2)nc(Nc2ccc(F)cc2)n1 | – | – | – | -115
C[S+](=O)([O-])Nc1cccc(-c2cc(-c3cccnc3)c3cncn3c2)c1 | · | – | · | ·
COc1ccc2cc(CNc3ccc(C)cc3)c(=O)n(CC(=O)Nc3ccc(C)cc3C)c2c1 | · | 7.94µM | · | ·
O=C(NCCCN1CCN(CCCNC(=O)c2cccc(Cl)c2)CC1)c1cccc(Cl)c1 | -99.7 | – | – | -88.6
O=C(NN1C(=O)/C(=C/C=C/c2ccco2)SC1=S)c1ccccc1O | – | 12.6µM | – | –
C[C@H](CO)N1C[C@H](C)[C@@H](CN(C)C(=O)NC2CCCCC2)Oc2ccc(NC(=O)C3CC3)cc2C1=O | – | – | · | –
COc1ccc(C(CCNCc2ccc(OC)c(OC)c2)c2ccc(F)cc2)cc1 (centres undefined) | – | – | – | –
CC(C)CCn1nc(C(=O)Nc2nc(-c3ccc(F)cc3)cs2)c2ccccc2c1=O | · | – | · | ·
